Screening data deposited in PubChem BioAssay by National Center for Advancing Translational Sciences (NCATS).
NS1 inh: inhibitors of influenza NS1 protein function; Potency, µM (doses to about 46.1 µM), for inactives: at the top dose activity, positive = more growth; AID 2326; actives 0.4% (n = 270,000); calls by dose curve; note: actives are rising curves; nearly all actives have a fitted effect of over 50% in size
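Compounds were scored for reversing the slow growth caused by influenza A NS1 in S. cerevisiae, measured by optical density at 600 nm. Assay medium contained 2% galactose at pH 6.0; NS1-free yeast of the same strain were the positive control.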
Pf growth 48h: P. falciparum growth inhibition at 48 hours (one generation) | AID 504832 | P. falciparum luciferase growth in erythrocytes, 48 h | Potency, µM (series often up to 28.7 µM), for the others: at the highest dose activity change, negative = inhibition, usual class: inhibitors | actives 5.9% (n = 310,000); note: % is set by controls: 0 for no effect and ±100 for the full control effect
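Cell-based growth assay: transgenic P. falciparum expressing firefly luciferase, cultured in red cells within RPMI 1640 containing 0.5% w/v Albumax, 24 mM bicarbonate and gentamycin. A drop in luciferase activity indicates inhibition.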
Pf growth 96h: P. falciparum growth inhibition at 96 hours; P. falciparum luciferase reporter growth, 96 h; Potency, µM (titrated, usually from 28.7 µM), for inactives: top-dose activity change, negative = inhibition, actives largely listed as inhibitors; actives 6.9% (n = 320,000); AID 504834; note: % is set by controls: 0 for no effect and ±100 for the full control effect
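Compounds incubated with erythrocytes infected by luciferase-expressing P. falciparum (2% hematocrit, 0.05% parasitemia final) for 96 hours, 37 C in 5% CO2. Growth inhibition scored as decreased luciferase luminescence.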
HCV inhibitor: inhibitors of hepatitis C virus infection | actives 3.4% (n = 340,000) | Potency, µM (doses to about 41.8 µM), inactives show at the highest dose activity change, negative = inhibition, most hits filed as inhibitors | Huh7.5.1 HCVcc-Cre infection, luciferase reporter, 44 h | AID 651820; note: % is set by controls: 0 for no effect and ±100 for the full control effect
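HCVcc-Cre virus at an moi near 0.5 was added right after compound to cells cultured 4 h from seeding (1,000 cells/well). Luciferase activity was determined 44 h later, 15 min after substrate addition at RT.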
VACV mCherry inh: vaccinia inhibition (mCherry reporter); Vaccinia virus mCherry reporter infection, fluorescence; actives 0.63% (n = 310,000); Potency, µM (top dose mostly 36.5 µM), for the others: top-dose activity change, negative = inhibition, most hits filed as inhibitors; calls by dose curve; tested in A549 cells; note: % is set by controls: 0 for no effect and ±100 for the full control effect; nearly all actives have a fitted effect of over 35% in size
Vaccinia Venus: vaccinia inhibition (Venus reporter) | Potency, µM (top dose mostly 36.5 µM), for inactives: at the highest dose activity change, negative = inhibition, hits mostly inhibitors | Vaccinia virus Venus reporter expression, fluorescence | actives 0.46% (n = 330,000) | AID 720580; calls by dose curve; tested in A549 cells; note: % is set by controls: 0 for no effect and ±100 for the full control effect; nearly all actives have a fitted effect of over 30% in size
Starred values were filed as active, the others as inactive; i = inactive; ? = inconclusive; . = no result given; [ ] = remark or other dose. Compounds with a hit are over-represented: about 11% of the library has one in this group of screens. Unless noted, calls come from the whole dose curve; as a rule, active = well fitted inhibition curve with a large enough effect; inconclusive = small, poorly fitted or top-dose-only effect, or another doubt; inactive = no such curve, though single readings can be large or run the other way. Potency is the fitted concentration of half-maximal effect.

SMILES	NS1 inh	Pf growth 48h	Pf growth 96h	HCV inhibitor	VACV mCherry inh	Vaccinia Venus
COc1ccc2cc(CCNC(=O)c3ccc(S(=O)(=O)N4CCCC4)cc3)c(=O)[nH]c2c1	9.1%	13.1µM*	5.86µM*	.	i	1.6%
COc1ccccc1CNc1cc(-c2ccccc2)ccc1OC	-1.2%	?	9.28µM*	-0.3%	i	-4.6%
CCCc1nnc(NC(=O)CCC(=O)N2CCN(Cc3ccccc3)CC2)s1	16.1%	7.9%	?	12.8%	-15.5%	-21.4%
CCCCOc1ccc(-c2nnn(CC(=O)Nc3ncc(CC(=O)OCC)s3)n2)cc1	-27.5%	?	?	-2.2%	-10.3%	-8.5%
COc1ccc(NC(=S)N(CCc2ccc(OC)c(OC)c2)Cc2ccccn2)cc1	.	?	11.7µM*	-9.3%	-2.4%	0.9%
C/C(=N\Nc1c(Cl)c(Cl)nc(C(=O)O)c1Cl)c1ccc(O)cc1	23.5%	6.5%	48.6%	-18.6%	-18.7%	-5.2%
COc1cc(C(C(=O)NC(C)(C)C)N(Cc2ccccc2)C(=O)c2cnccn2)cc(OC)c1OC (stereo not given)	-0.7%	0.0%	?	22.8%	-15.5%	-1.9%
Cc1nc2scc(C)n2c(=O)c1S(=O)(=O)Nc1ccc(N2CCOCC2)c(Cl)c1	0.1%	-4.8%	9.28µM*	?	-12.8%[7.34 µM]	-13.5%[7.34 µM]
Cc1[nH]c2ccccc2c1/C=N/NC(=O)c1cc(-c2ccncc2)nc2ccccc12	-3.5%	?	6.57µM*	10µM*	.	.
CCCc1ccc(OCc2nc(-c3ccc(NC(=O)c4ccco4)cc3)no2)cc1	-10.5%	?	?	-11.6%	?	?
CSc1ccccc1OCc1cc(C(=O)N2CCN(c3ncccn3)CC2)no1	9.0%	?	?	?	.	.
COC(=O)c1ccc(C2N=C(c3cccs3)CC(c3ccccc3O)N2)cc1 (stereo not given)	.	?	-28.9%	-4.0%	-1.9%	2.9%
COCCCNc1nc(-c2ccc(Cl)cc2)nc2ccccc12	-91.0%	41.8%	?	12.6µM*	-17.0%	-21.4%
Cc1n[nH]c(C)c1CCCCOc1ccccc1F	-2.8%	15.7%	2.08µM*	?	-8.9%	-16.1%
CCCCC(=O)Nc1nc(C)c(-c2csc(Nc3cc(Cl)ccc3OC)n2)s1	?	8.28µM*	4.65µM*	-28.3%	?	-25.8%
CN(CCO)c1cc(Sc2nc3ccccc3s2)c2nonc2c1[N+](=O)[O-]	-56.1%	41.7%	58.9%	11.2µM*	.	.
CCOC(=O)c1sc(=S)n(-c2cc(F)ccc2F)c1N	-49.2%	-13.5%	-10.5%	-26.0%	.	.
Cc1onc(-c2ccccc2Cl)c1C(=O)NC(=S)NCCc1ccccc1	24.3%	-19.6%	32.7%	9.7%	-7.6%	-4.3%
CCCCn1c(N)c(N(CC(C)C)C(=O)c2cc(-c3ccncc3)nc3ccccc23)c(=O)[nH]c1=O	.	?	-34.6%	-0.1%	-10.1%	-2.4%
CC1CCCC(C)N1C(=O)C1CC(c2ccc(F)cc2)=NO1 (stereo not given)	-3.7%	29.6%	.	1.6%	.	.
Cc1ccc(C(=O)Nc2cccc3[nH]c(C(F)(F)F)nc23)cc1	-3.0%	7.6%	-13.1%	?	?	?
Cc1ccccc1COC(=O)CCC1=NS(=O)(=O)c2ccccc2N1	17.3%	-7.8%	11.7µM*	?	-8.9%	-8.2%
CCc1ccc2c(c1)c1nnc(NN)nc1n2C	-4.9%	11.7µM*	?	-24.6%	-12.5%[7.34 µM]	-0.8%[7.34 µM]
O=C(CN1C(=O)c2ccccc2C1=O)NCCc1c[nH]c2ccccc12	11.3%	-2.1%	5.22µM*	14.9%	-8.7%	0.0%
OC(CN1CCCCC1)CN(c1ccccc1)c1ccccc1 (stereo not given)	-7.1%	.	9.28µM*	-4.8%	.	-24.3%
SMILES	NS1 inh	Pf growth 48h	Pf growth 96h	HCV inhibitor	VACV mCherry inh	Vaccinia Venus
NS(=O)(=O)c1cc2c(cc1Cl)N[C@@H](C(Cl)Cl)NS2(=O)=O	.	-21.8%[12.8 µM]	?	.	.	.
Cn1nc(C(=O)Nc2cccc(Cl)c2)cc1C(=O)Nc1cccc(Cl)c1	14.3%	?	-1.8%	-12.2%	.	.
COc1ccc(CCN(Cc2ccccn2)C(=S)Nc2cccc(C)c2)cc1OC	.	11.7µM*	-24.0%	26.0%	i	-3.0%
Cc1cc(C)c(NC(=O)Cn2cc3c(n2)CCCC3)c(C)c1	-4.9%	7.8%	5.5%	4.4%	-10.3%	-3.2%
CCOC(=O)C1(Cc2cccc(OC)c2)CCN(Cc2cccn2-c2nccs2)CC1	-2.5%	11.7µM*	?	-23.5%	-4.6%	-11.9%
O=c1oc2ccc(NS(=O)(=O)c3cccc4cccnc34)cc2s1	-28.8%	-5.0%	26.8%	-13.0%	?	-10.3%
CCCCCCC(=O)Nc1nc(C)c(-c2csc(Nc3cc(Cl)ccc3C)n2)s1	?	?	?	-6.9%[8.37 µM]	i	-19.1%
CC(=O)N1CCOc2ccc(S(=O)(=O)N3CCCC(C)C3)cc21 (stereo not given)	17.1%	-7.2%	11.7µM*	8.3%	.	.
Cc1cc(-c2ccnc(-n3ncc(C(=O)NCC(C)(C)N4CCOCC4)c3C)n2)c(C)s1	.	.	.	.	7.8%	21.7%
COc1ccc(NC(=O)c2nn(C)c3c2CSc2ccc(C)cc2-3)cc1OC	.	.	.	.	-2.9%	-7.5%
COc1ccc(NC(=O)c2cc(-c3ccc(OC)c(OC)c3)nc3ccccc23)c(OC)c1	14.0%	?	10.4µM*	?	2.5%	9.2%
CC(=O)N1CCOc2ccc(S(=O)(=O)N3CCC(C(=O)Nc4ccc(F)cc4)CC3)cc21	-3.9%	?	14.7µM*	?	-10.7%	-4.2%
CCCc1nnc(NC(=O)CCC(=O)N2CCN(CCOC(c3ccccc3)c3ccccc3)CC2)s1	-7.9%	10.4µM*	?	-1.9%	-1.2%	-19.5%
O=C(c1ccc(Cl)cc1)C(CN1CCCC1)c1ccccc1 (stereo not given)	-84.4%	-10.9%	-21.7%	?	.	.
CCCc1cc(=O)[nH]c(SCC(=O)N(CCOC)c2c(N)n(Cc3ccccc3)c(=O)[nH]c2=O)n1	.	-10.0%	16.1%	30.3%	i	-13.1%
O=C(N/N=C/c1ccc(F)c(F)c1)c1cc2c(s1)-c1ccccc1CC2	10.4%	4.2%	22.7%	13.9%	.	-7.0%
O=C(Cc1ccccc1)Nc1ccc(N2CCOCC2)cc1N1CCOCC1	-4.0%	-13.4%	2.2%	3.0%	-9.8%	-9.5%
O=C(O)c1ccccc1-c1ccc(/C=C2\SC(=O)N(c3ccccc3)C2=O)o1	11.7%	97.9%	?	3.7%	.	.
CC(=O)Nc1ccc(CC(=O)O)cc1	.	-18.6%	?	14.6%	-1.5%	-2.1%
CCN(CC)S(=O)(=O)c1ccc(C)c(NC(=S)N2CCN(Cc3ccc4c(c3)OCO4)CC2)c1	-37.6%	-1.5%	-4.8%	6.31µM*	-25.8%	-15.0%
CCOc1ccc(S(=O)(=O)n2cc(F)c(=O)[nH]c2=O)cc1	-7.0%	?	13.1µM*	21.0%	-20.8%	-5.6%
CCN(CC(=O)Nc1ccc(OC)cc1)C(=O)c1ccccc1Sc1ccccc1C#N	.	?	17.8%	22.4µM*	?	2.5%
CC1CC(OC(=O)c2ccccc2O)CC(C)(C)C1 (stereo not given)	.	-6.5%	-2.9%	.	i	-4.0%
